Anthrax LF prot = inhibitors of Bacillus anthracis lethal factor protease; P15917; multiplex microsphere protease cleavage assay, LF; inhibition, % at 10 µM; 360,000 compounds, 0.12% hits; note: plate controls were buffer without enzyme for full effect and enzyme alone for no effect
Target sequence (P15917 whole entry, looked up): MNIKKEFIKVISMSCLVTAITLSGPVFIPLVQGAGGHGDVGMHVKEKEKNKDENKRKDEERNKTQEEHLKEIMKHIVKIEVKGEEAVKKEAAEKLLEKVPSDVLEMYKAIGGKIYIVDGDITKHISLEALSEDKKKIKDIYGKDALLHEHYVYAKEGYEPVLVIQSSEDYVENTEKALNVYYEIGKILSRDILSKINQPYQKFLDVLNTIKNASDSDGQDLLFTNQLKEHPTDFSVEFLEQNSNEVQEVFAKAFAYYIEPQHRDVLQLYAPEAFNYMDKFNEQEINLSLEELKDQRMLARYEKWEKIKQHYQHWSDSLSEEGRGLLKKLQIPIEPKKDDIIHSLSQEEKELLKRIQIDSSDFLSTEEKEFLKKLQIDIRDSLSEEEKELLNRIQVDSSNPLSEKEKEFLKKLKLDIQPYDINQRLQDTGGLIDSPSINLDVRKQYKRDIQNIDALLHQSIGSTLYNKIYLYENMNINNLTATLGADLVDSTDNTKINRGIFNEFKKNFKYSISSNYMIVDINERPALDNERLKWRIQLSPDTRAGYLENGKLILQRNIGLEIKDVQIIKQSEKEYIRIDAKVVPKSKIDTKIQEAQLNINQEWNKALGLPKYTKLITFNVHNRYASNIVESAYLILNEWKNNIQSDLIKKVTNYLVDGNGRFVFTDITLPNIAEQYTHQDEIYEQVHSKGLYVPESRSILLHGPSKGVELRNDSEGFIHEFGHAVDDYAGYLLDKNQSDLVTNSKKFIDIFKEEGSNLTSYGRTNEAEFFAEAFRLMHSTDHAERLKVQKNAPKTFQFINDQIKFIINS
Bead autofluor = counter-screen for toxin protease inhibitors: compound fluorescence; compound autofluorescence counterscreen, microsphere flow cytometry; hits give high values; fluorescence intensity (concentration not given with the values); 360,000 compounds, 3.1% hits; in the data active = fluorescence intensity above about 16000; inconclusive = no clear call, values can overlap the other calls
BoNT A protease = BoNT A light chain protease inhibition | multiplex microsphere protease substrate cleavage, flow cytometry | inhibition, % at 10 µM | 360,000 compounds, 0.17% hits; note: plate controls were buffer without enzyme for full effect and enzyme alone for no effect
BoNT-F LC inh = BoNT F light chain protease inhibition; Multiplex microsphere protease cleavage assay, flow cytometry; inhibition, % at 10 µM; 360,000 compounds, 0.22% hits; AID 588497; in the data active = inhibition above about 35%, passing the limit was not always enough; inconclusive = no clear call, values can overlap the other calls; note: plate controls were buffer without enzyme for full effect and enzyme alone for no effect
Mtb FBA inh = inhibitors of M. tuberculosis fructose-bisphosphate aldolase | P9WQA3 | inhibition, % at 1 µM | 360,000 compounds, 2.3% hits | purified M. tuberculosis FBA, fluorescence read-out; in the data active = inhibition above about 27%;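 note: 0% = vehicle and 100% = reference inhibitor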
GDH-TPI inh = GDH-TPI coupled enzyme inhibition counter-screen. GDH-TPI coupled enzyme counterscreen, NADH absorbance. 360,000 compounds, 1.2% hits. AID 588335. inhibition, % at 4.8 µM; in the data active = inhibition above about 30%;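 note: 0% = DMSO wells and 100% = wells lacking the enzyme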
Starred values were filed as active, the others as inactive. This is a sample that favours compounds with a hit; in the whole collection about 6.6% have one here. Cut-off read from the data, not from the text of the source, unless noted: active = inhibition above about 30%; inconclusive = no clear call, values can overlap the other calls; inactive = below that.

Cn1c2ccccc2c2ncn(Cc3ccco3)c(=O)c21 was read as Anthrax LF prot -0.4, Bead autofluor 19514*, BoNT A protease 2.0, BoNT-F LC inh 0.7, Mtb FBA inh 18.1 and GDH-TPI inh 6.1.
Screening OC(c1cc(F)cc(Cl)c1)c1ncc(-c2ccccc2C(F)(F)F)[nH]1 (stereo unspecified) returned Anthrax LF prot -1.3, Bead autofluor 3855, BoNT A protease -0.4, BoNT-F LC inh -8.1, Mtb FBA inh -1.4 and GDH-TPI inh -11.6.
For Cc1ccc2nc(CSc3nc(C)cc(C)c3C#N)[nH]c2c1 the results were Anthrax LF prot 1.2, Bead autofluor 21126*, BoNT A protease 8.3, BoNT-F LC inh 7.4, Mtb FBA inh 17.9 and GDH-TPI inh 9.9.
`Cn1nnnc1SCC(=O)NCc1cccc(C(=O)O)c1` gave Anthrax LF prot 0.5, Bead autofluor 20029*, BoNT A protease inconclusive, BoNT-F LC inh 0.6, Mtb FBA inh -3.4 and GDH-TPI inh -9.7.
CCC1Oc2ccc(C)cc2N(CC(=O)NCCCN2CCCCC2CC)C1=O (stereo unspecified) was read as Anthrax LF prot -3.6, Bead autofluor 24712*, BoNT A protease -4.2, BoNT-F LC inh -6.3, Mtb FBA inh -0.3 and GDH-TPI inh 0.6.
`CC(C)(C)NS(=O)(=O)c1ccc(NS(C)(=O)=O)cc1` gave Anthrax LF prot -0.9, Bead autofluor 16636*, BoNT A protease inconclusive, BoNT-F LC inh -2.7, Mtb FBA inh 2.1 and GDH-TPI inh 9.3.
`CCOC(=O)C1(C)CCCN1C(=O)c1ccc(C(F)(F)F)nc1C` (stereo unspecified) gave Anthrax LF prot -0.6, Bead autofluor 3847, BoNT A protease -0.1, BoNT-F LC inh 0.3, Mtb FBA inh -0.7 and GDH-TPI inh 8.0.
`O=C(CCNC(=O)c1ccccc1Cl)NC1=NCCS1` gave Anthrax LF prot -1.0, Bead autofluor 4656, BoNT A protease 0.7, BoNT-F LC inh 1.2, Mtb FBA inh 6.7 and GDH-TPI inh -1.3.
`Cc1ccc(-c2nnc(CSc3nnc(C)s3)o2)cc1` gave Anthrax LF prot -2.2, Bead autofluor 22331*, BoNT A protease 0.8, BoNT-F LC inh 1.8, Mtb FBA inh 1.0 and GDH-TPI inh -2.5.
CN[C@H]1C[C@H]2c3cc(N4CCN(C)CC4)ccc3CCN2C(=O)[C@H]1[C@H](C)O was read as Anthrax LF prot -7.4, Bead autofluor 2735, BoNT A protease 1.3, BoNT-F LC inh -5.4, Mtb FBA inh 5.8 and GDH-TPI inh 11.3.
For CCOC(=O)c1ccc(NNC(=O)CC)c([N+](=O)[O-])c1 the results were Anthrax LF prot -0.9, Bead autofluor 3131, BoNT A protease -0.2, BoNT-F LC inh 2.2, Mtb FBA inh 5.4 and GDH-TPI inh 5.1.
For Clc1ccc(OCCCc2nc(-c3cccnc3)no2)c(Cl)c1 the results were Anthrax LF prot -0.6, Bead autofluor 21481*, BoNT A protease 6.0, BoNT-F LC inh 3.5, Mtb FBA inh -0.3 and GDH-TPI inh 1.9.
`CCOC(=O)CSc1nc2nc(Cl)c(Cl)nc2[nH]1` gave Anthrax LF prot -0.7, Bead autofluor 3812, BoNT A protease -0.7, BoNT-F LC inh -6.7, Mtb FBA inh active and GDH-TPI inh 32.7*.
`CCC(=O)Nc1ccc(C(=O)N/N=C/c2ccccc2[N+](=O)[O-])cc1` gave Anthrax LF prot -1.6, Bead autofluor 23894*, BoNT A protease -1.5, BoNT-F LC inh -4.4, Mtb FBA inh 5.0 and GDH-TPI inh 12.4.
`COc1ccc(CN2CC(C(=O)N3CC(C)CC(C)C3)CC2=O)cc1` (stereo unspecified) gave Anthrax LF prot -2.1, Bead autofluor 5784, BoNT A protease 1.0, BoNT-F LC inh 3.4, Mtb FBA inh 3.1 and GDH-TPI inh -3.5.
Screening O=C(Nc1ccc(OCc2ccccc2)cc1)c1cccs1 returned Anthrax LF prot 3.6, Bead autofluor 2901, BoNT A protease 1.5, BoNT-F LC inh inconclusive, Mtb FBA inh 1.1 and GDH-TPI inh 10.4.
For CCOC(=O)N1CCN(S(=O)(=O)c2ccc(OC)c(Cl)c2)CC1 the results were Anthrax LF prot 4.8, Bead autofluor 3138, BoNT A protease 1.0, BoNT-F LC inh 0.3, Mtb FBA inh 1.7 and GDH-TPI inh -6.0.
CC1(C)CC(=O)C(c2c[nH]c3ccccc23)C(=O)C1 was read as Anthrax LF prot 3.5, Bead autofluor 4444, BoNT A protease -0.1, BoNT-F LC inh -0.9, Mtb FBA inh -0.9 and GDH-TPI inh 0.9.
O=C(/C=C/c1ccccc1)CCN1CCOCC1 was read as Anthrax LF prot 2.3, Bead autofluor 3757, BoNT A protease 0.6, BoNT-F LC inh 3.1, Mtb FBA inh 0.7 and GDH-TPI inh 17.2.
For Cc1cccc(CCNS(=O)(=O)c2ccc(S(=O)(=O)N3CCCCC3)cc2)c1 the results were Anthrax LF prot -2.2, Bead autofluor 8000, BoNT A protease -0.2, BoNT-F LC inh -2.4, Mtb FBA inh -0.5 and GDH-TPI inh 7.7.
`CCOC(=O)N1CCc2c(sc3c2C(=O)NC(c2ccccc2)N3)C1` (stereo unspecified) gave Anthrax LF prot 6.6, Bead autofluor 4387, BoNT A protease 0.1, BoNT-F LC inh inconclusive, Mtb FBA inh 58.4* and GDH-TPI inh 12.3.
For Cc1ccc(CNc2nc(N)c([N+](=O)[O-])c(NCc3ccccc3)n2)cc1 the results were Anthrax LF prot 0.6, Bead autofluor 2440, BoNT A protease -0.1, BoNT-F LC inh -5.1, Mtb FBA inh 0.1 and GDH-TPI inh 1.1.
For COC(=O)c1c(NC(=O)COC(=O)c2ccc(O)cc2)sc2c1CCCCC2 the results were Anthrax LF prot -2.4, Bead autofluor 2589, BoNT A protease -0.5, BoNT-F LC inh -1.2, Mtb FBA inh -1.0 and GDH-TPI inh 0.0.
Screening CN(CCO)c1ccc(C=NNc2ccc([N+](=O)[O-])cc2S(=O)(=O)Nc2ccccc2C(=O)O)cc1 returned Anthrax LF prot -3.4, Bead autofluor 3468, BoNT A protease -0.5, BoNT-F LC inh -4.8, Mtb FBA inh -19.1 and GDH-TPI inh 32.7*.
For Cc1ccc(C2=CC(c3ccccc3)n3ncnc3N2)c(C)c1 (stereo unspecified) the results were Anthrax LF prot 6.4, Bead autofluor 3837, BoNT A protease -0.7, BoNT-F LC inh -7.2, Mtb FBA inh -0.1 and GDH-TPI inh 4.3.
Screening Cc1nc2ccc(-c3nc4ccc(N)cc4[nH]3)cc2[nH]1 returned Anthrax LF prot -9.6, Bead autofluor 3609, BoNT A protease 0.0, BoNT-F LC inh -28.3, Mtb FBA inh active and GDH-TPI inh 3.8.
COc1cccc(-c2cnc3c(NC(C)=O)cc(-c4ccc(S(C)(=O)=O)cc4)cn23)c1 was read as Anthrax LF prot -8.8, Bead autofluor 3389, BoNT A protease -0.2, BoNT-F LC inh -0.3, Mtb FBA inh 3.0 and GDH-TPI inh 0.4.
Screening CC(=O)Nc1cccc(NC(=O)c2ccc(COc3ccccc3)cc2)c1 returned Anthrax LF prot 8.2, Bead autofluor 3934, BoNT A protease 0.0, BoNT-F LC inh 6.5, Mtb FBA inh 0.0 and GDH-TPI inh -3.0.

Screening results: PubChem BioAssay, several laboratories
